Data: PubChem BioAssay (NCI)
The panel holds about 83,000 compounds, 20% with a hit somewhere; the sample as a whole holds those more often.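 How to read the values: 0–100, growth inhibition (40 = 60% inhibited); 0, no net growth; -100 to 0, cell death (-40 = 40% of starting cells died; -100 = all dead).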 A number with no mark means an inactive call. The source made the active and inactive calls. How the source made its calls: active means growth percent below 10; inactive means the rest.

What was measured:
Assay in all cases: NCI-60 one-dose screen, 48 h (100 = growth as untreated, 0 = no growth, -100 = all killed)
Details in all cases: 10 µM unless noted
RPMI-8226 leukemia = test system: RPMI-8226 leukemia
OVCAR-8 ovarian = test system: OVCAR-8 ovarian
OVCAR-5 ovarian = test system: OVCAR-5 ovarian
OVCAR-4 ovarian = test system: OVCAR-4 ovarian
SK-OV-3 ovarian = test system: SK-OV-3 ovarian
IGROV1 ovarian = test system: IGROV1 ovarian
OVCAR-3 ovarian = test system: OVCAR-3 ovarian
HS 578T breast = test system: HS 578T breast
NCI/ADR-RES ovarian = test system: NCI/ADR-RES ovarian
T-47D breast = test system: T-47D breast

| Compound | growth (RPMI-8226 leukemia) | growth (OVCAR-8 ovarian) | growth (OVCAR-5 ovarian) | growth (OVCAR-4 ovarian) | growth (SK-OV-3 ovarian) | growth (IGROV1 ovarian) | growth (OVCAR-3 ovarian) | growth (HS 578T breast) | growth (NCI/ADR-RES ovarian) | growth (T-47D breast) |
| --- | --- | --- | --- | --- | --- | --- | --- | --- | --- | --- |
| NC(=O)NN=C(C1CC1)C1CC1 | 114% | 123% | 101% | 104% | 104% | 109% | 106% | 97% | 105% | 107% |
| O=C1Nc2ccc(F)cc2/C1=C/c1nc(-c2ccc(F)cc2)n2ccccc12 | 117% | 97.7% | 94.7% | 96.3% | 108% | 97.8% | 112% | 100% | 112% | 96.6% |
| CCCCCCC(C)(O)c1ccccc1 (stereo not given) | 107% | 115% | 98.5% | 110% | 103% | 122% | 117% | 117% | 101% | 101% |
| CCCCn1c(Cc2ccc(Cl)cc2)nc2cc(OC)c(OC)cc2c1=O | 23.4% | 70.1% | 93.5% | 71.1% | 187% | 69.9% | 80.9% | 114% | 75.7% | 101% |
| O=C(C(=O)N1CCOCC1)c1ccc(OC2OC(CO)C(O)C(O)C2O)cc1 (stereo not given) | 111% | 100% | 98.2% | 116% | 100% | 117% | 110% | 125% | 113% | 96% |
| COc1cc(C2NC(c3ccc(Cl)cc3)C(C)C(=NC(=O)c3cnccn3)C2C)cc(OC)c1OC (stereo not given) | 79.4% | 103% | 94.5% | 93% | 108% | 91.6% | 107% | 109% | 101% | 88% |
| Cc1scc2c1N(C(=O)CN1CCN(C)CC1)c1ccccc1NC2=O | 113% | 102% | 118% | 101% | 105% | 108% | 108% | 112% | 108% | 102% |
| Cc1nnc(Nc2ccc(NC(=O)Nc3ccc(Cl)cc3)cc2)c2ccccc12 | -11.9% (active) | 31.4% | 72.8% | 42.6% | 66.4% | 62% | 44.4% | 3.43% (active) | 45.1% | 8.43% (active) |
| C[C@@H]1CC[C@H]2[C@@H](C)C(O)O[C@@H]3O[C@]4(C)CC[C@@H]1[C@]32OO4 (stereo not given in full) | 3.35% (active) | 19.2% | 26.5% | 40.2% | 95.4% | 38.9% | 30.1% | 46.4% | 9.21% (active) | 36.3% |
| COC(=O)c1ccc2c(c1)nc(-c1ccc(O)c(OC)c1)n2-c1cc(C(C)(C)C)[nH]n1 | 72.8% | 98.8% | 117% | 111% | 133% | 101% | 98.1% | 98.2% | 98.4% | 92.3% |
| COc1cc2c(c(OC)c1OC)-c1ccc(NN(C(=O)c3ccccc3)C(=O)c3ccccc3)c(=O)cc1[C@@H](NC(C)=O)CC2 (tested in a mixture with another compound) | 66.6% | 47.1% | 68% | 63.4% | 20.8% | 12.3% | 2.09% (active) | -6.83% (active) | 74% | 41.7% |
| O[C@@H]1Cc2ccc3ccccc3c2N[C@H](c2ccoc2)C1 | 103% | 101% | 100% | 99.1% | 102% | 109% | 115% | 104% | 103% | 93.8% |
| COc1ccc(/C=N\Nc2ccc([N+](=O)[O-])cn2)cc1OC | 40% | 14.6% | 22.2% | -56.6% (active) | 36.8% | 23.2% | 47% | 47.8% | 65% | -7.26% (active) |
| O=[N+]([O-])c1cnc(Sc2ccncn2)c([N+](=O)[O-])c1 | 67.4% | 97.3% | 102% | 97.8% | 97.2% | 117% | 55.1% | 97.8% | 107% | -31.7% (active) |
| CCCCCCCCCCCCCCCCN=C(CC(=O)O)C(=O)O | 103% | 107% | 116% | 34.8% | 105% | 88.6% | 107% | 96.9% | 105% | 102% |
| O=C(Nc1ccc(C2=NCCCN2)cc1)Nc1ccc(C2=NCCCN2)cc1 | 53.2% | 89% | 101% | 64% | 110% | 110% | 99.4% | 79.5% | 94.4% | 73.6% |
| O=c1cc(-c2cccnc2)oc2c1ccc1ccccc12 | 80.2% | 87% | 76.2% | 89.3% | 106% | 84.8% | 76.5% | 66.5% | 75.3% | 81.6% |
| COc1ccc(/C=C/C(=O)Nc2cccnc2Nc2ccc(F)cc2)cc1 | 88.6% | 92.7% | 104% | 91.1% | 101% | 117% | 112% | 103% | 93.1% | 87.7% |
| CCN(CC)CCCCNc1c2ccccc2[n+](C)c2c1[nH]c1ccccc12 | -42.6% (active) | -11.9% (active) | -5.18% (active) | -2.34% (active) | -11.5% (active) | -34.2% (active) | -13.6% (active) | -48.1% (active) | 86.5% | -11.7% (active) |
| c1cnc2n[nH]c(Nc3ncnc4c3sc3ncccc34)c2c1 | 88.1% | 96.8% | 93.2% | 102% | 102% | 109% | 111% | 117% | 104% | 93.5% |
| NC(N)=N/N=C(/c1ccccc1)c1ccc(Cl)cc1 | 172% | 103% | 96% | 95.2% | 81.2% | 18.7% | 5.42% (active) | -22.5% (active) | 82.6% | 64.5% |
| COc1cc2c(C#N)n3c(c2cc1OC)C(=O)C(c1ccccc1)Oc1ccccc1-3 (stereo not given) | 28.7% | 18.1% | 69.2% | 16% | 97.6% | 58.3% | 53.2% | 73.5% | 21.5% | 17.1% |
| CCOC(=O)c1c(NC(=O)C2CCCCC2C(=O)O)sc2c1CCCC2 (stereo not given) | 105% | 96.7% | 106% | 100% | 97.9% | 105% | 106% | 103% | 106% | 103% |
| COc1cc(/C=C/C(=O)c2c(-c3ccc(Cl)cc3)nc3sc(C)nn23)cc(OC)c1OC | -15.6% (active) | 53.3% | 106% | 74.8% | 110% | 89.7% | 88.4% | 109% | 59.8% | 19.3% |
| CCN(CC)c1ccc(CN(CC(=O)c2ccc(Cl)c(Cl)c2)Cc2ccccc2)cc1 | 101% | 100% | 104% | 105% | 90% | 107% | 99.2% | 103% | 105% | 85.5% |
| C=C(C[C@](O)(C(=O)/C=C/c1ccc(Cl)cc1)C(=O)OC)c1ccccc1 | -20.3% (active) | 50.2% | 105% | 84.4% | 95.7% | 81.2% | 61.7% | 104% | 59.2% | 36.2% |
| Clc1ccc2c(Nc3ccc4oc(NCCN5CCCC5)nc4c3)ccnc2c1 | 77% | 94.3% | 101% | 85.2% | 114% | 93.7% | 82.7% | 97.1% | 101% | 91.9% |
